Results on seven molecules are retold here after PubChem BioAssay (EPA / NIEHS).

Assay [1] is described as follows: ATG_CMV_CIS: Attagene CIS-FACTORIAL HepG2 Assay for human CMV (Internal Marker) (AID 2282928).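 Also: endpoint acts as a background internal control marker rather than a target.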 The following applies: HepG2 CMV promoter reporter, transcription factor profiling; actives raise or lower the signal. The essentials: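 Endogenous transcription factor activity read in HepG2 via transfected cis-promoter reporter units. After 24 h dosing, reporter mRNA measured by RT-PCR/capillary electrophoresis; gain or loss of signal fit relative to DMSO.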

The nature of assay [2]: ATG_DR4_LXR_CIS: Attagene CIS-FACTORIAL HepG2 Assay for human Liver X Receptor (LXR), DR4 submotif (AID 2282929). The following applies: HepG2 Attagene DR4 cis-reporter, mRNA transcription; actives raise or lower the signal. The essentials:
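After transient transfection with multiplexed cis-promoter reporter units, HepG2 cells received test chemicals for 24 h. Reporter mRNA induction, detected by fluorescence after RT-PCR and capillary electrophoresis, was scored relative to DMSO.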

A short description of assay [3]: ATG_AP_2_CIS: Attagene CIS-FACTORIAL HepG2 Assay for human Activator Protein 2 (AP-2) (AID 2282932). The following applies: HepG2 AP-2 cis-reporter, Attagene transcription factor profiling; actives raise or lower the signal. In a few lines:
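HepG2, transient MRTU transfection, cis-regulated reporters; 24 h compound exposure; RNA isolated, RT-PCR, 6-FAM labelling, HpaI digest, CE fluorescence. DMSO = negative control/baseline, bidirectional fit.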

Assay [4] concerns the target Transcription factor E2F1 (Homo sapiens) (UniProt Q01094). Nature of the assay: ATG_E2F_CIS: Attagene CIS-FACTORIAL HepG2 Assay for human E2F Transcription Factor 1 (AID 2282935). Conditions: HepG2 Attagene cis-reporter, E2F reporter RNA transcripts; actives raise or lower the signal. In a few lines: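 Cis-element reporter mRNA induction in transiently transfected HepG2, 24 h exposure. Activity fitted in both directions relative to DMSO negative control.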

A short description of assay [5]: ATG_M_61_CIS: Attagene CIS-FACTORIAL HepG2 Assay for M61 Transcription Factor (Internal Marker) (AID 2282937). The following applies: HepG2 Attagene CIS-FACTORIAL M61 internal marker reporter; actives raise or lower the signal. In a few lines: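 Using transiently transfected HepG2 liver cells, reporter transcript levels were assessed 24 h post-dosing by RT-PCR and capillary electrophoresis. Changes in either direction were fitted relative to DMSO controls.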

Assay [6] is described as follows: ATG_EGR_CIS: Attagene CIS-FACTORIAL HepG2 Assay for human Early Growth Response 1 (EGR1) (AID 2282938). The following applies: HepG2 Attagene CIS-FACTORIAL EGR reporter mRNA; actives raise or lower the signal. In a few lines: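 Fluorescent capillary-electrophoresis signal of reporter cDNA fragments serves as read-out. HepG2 cells bear transiently transfected cis-promoter reporter units and are exposed 24 h; gain- or loss-of-signal is fitted against DMSO.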

Assay [7] is described as follows: ATG_Ets_CIS: Attagene CIS-FACTORIAL HepG2 Assay for human Erythroblast Transformation Specific (ETS) (AID 2282941). Conditions: HepG2 ETS cis-reporter transcription, actives raise or lower the signal. The essentials:
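Steps: transfect HepG2 with multiple reporter units; treat compound 24 h; isolate RNA, DNase-treat, reverse-transcribe; PCR-amplify, label with 6-FAM, digest with HpaI; separate by capillary electrophoresis. Activity fitted both directions versus DMSO.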

Assay [8] has as its target Hepatocyte nuclear factor 3-beta (Homo sapiens) (UniProt Q9Y261). The assay is described as follows: ATG_FoxA2_CIS: Attagene CIS-FACTORIAL HepG2 Assay for human Forkhead box A2 (FOXA2) (AID 2282942). Conditions: HepG2 cis-reporter transcription factor activity, 24 h; actives raise or lower the signal. In a few lines: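 Fluorescence signal of reporter cDNA fragments, separated by capillary electrophoresis, reflects endogenous transcription factor activity in transfected HepG2 after 24 h. Both increases and decreases fitted against DMSO.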

A short description of assay [9]: ATG_FoxO_CIS: Attagene CIS-FACTORIAL HepG2 Assay for human Forkhead box O (FoxO) (AID 2282943). The following applies: HepG2 Attagene cis-reporter, FoxO element, mRNA; actives raise or lower the signal. The essentials:
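Human hepatoma HepG2 cells carry transiently introduced reporter transcription units controlled by cis promoter elements. Chemical treatment lasted 24 h, and mRNA signal was compared with DMSO.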

The nature of assay [10]: ATG_GATA_CIS: Attagene CIS-FACTORIAL HepG2 Assay for human GATA Binding Protein (AID 2282944). The following applies: HepG2 GATA cis-element reporter, Attagene multiplex mRNA; actives raise or lower the signal. The essentials:
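Measures endogenous transcription factor-driven reporter mRNA in HepG2 cells transiently carrying cis-regulated constructs. 24 h dosing; RNA via oligo(dT) reverse transcription, PCR, HpaI digestion, capillary electrophoresis; fitted relative to DMSO.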

A short description of assay [11]: ATG_ISRE_CIS: Attagene CIS-FACTORIAL HepG2 Assay for human Interferon Regulatory Factor 1 (IRF1) binding to an Interferon-Stimulated Response Element (ISRE) (AID 2282948). Conditions: HepG2 ISRE cis-reporter (Attagene), mRNA transcription readout; actives raise or lower the signal. The essentials:
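Transfected HepG2 (multiple reporter transcription units, cis elements) dosed 24 h. RNA → oligo(dT) RT → PCR → 6-FAM primer extension → HpaI → CE. DMSO = negative control/baseline.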

The nature of assay [12]: ATG_M_32_CIS: Attagene CIS-FACTORIAL HepG2 Assay for M32 Transcription Factor (Internal Marker) (AID 2282949).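 Also: background control marker of the multiplexed CIS panel rather than a real target.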 The following applies: HepG2 Attagene cis-factorial M32 reporter, mRNA; actives raise or lower the signal. The essentials: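 Fluorescent capillary electrophoresis peaks of HpaI-digested, FAM-labelled RT-PCR reporter products give the signal. Source: transiently transfected human liver HepG2 cells, 24 h after chemical dosing; bidirectional fitting against DMSO.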

Assay [13] can be described thus: ATG_MRE_CIS: Attagene CIS-FACTORIAL HepG2 Assay for human Metal Responsive Element (MRE) (AID 2282954). The following applies: HepG2 MRE cis-reporter transcription, Attagene multiplex; actives raise or lower the signal. In a few lines:
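Transient MRTU transfection of HepG2 (FuGene 6); 24 h dosing; total RNA → oligo(dT) RT, PCR, 6-FAM primer extension, HpaI cut, CE. Bidirectional fit vs DMSO.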

Assay [14] concerns the target Paired box protein Pax-6 (Homo sapiens) (UniProt P26367). Nature of the assay: ATG_Pax6_CIS: Attagene CIS-FACTORIAL HepG2 Assay for human Paired Box 6 (PAX6) (AID 2282956). Conditions: HepG2 CIS-FACTORIAL PAX6 reporter transcription, RNA readout; actives raise or lower the signal. In a few lines: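 Transient MRTU transfection of HepG2 → compound exposure 24 h → TriZol RNA, oligo(dT) RT → PCR, 6-FAM primer extension, HpaI cut → capillary electrophoresis; activity fitted both directions against DMSO.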

Assay [15] in a line: ATG_PXRE_CIS: Attagene CIS-FACTORIAL HepG2 Assay for human Pregnane X Receptor Element (PXRE) (AID 2282957). Conditions: HepG2 Attagene CIS-FACTORIAL PXRE reporter, mRNA; actives raise or lower the signal. The essentials:
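Cis-element reporter mRNA in human hepatoma HepG2 cells is measured 24 h post-dosing by RT-PCR, primer-extension labeling and capillary electrophoresis; gain or loss of signal is fitted relative to DMSO.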

Assay [16] can be described thus: ATG_Sox_CIS: Attagene CIS-FACTORIAL HepG2 Assay for human SRY-box transcription factor (SOX) (AID 2282960). Conditions: HepG2 Attagene cis-factorial SOX reporter, mRNA; actives raise or lower the signal. In a few lines: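 Using transiently transfected HepG2 cells, reporter transcription driven by cis elements was assessed 24 h after dosing. Signal was fluorescence of capillary-separated RT-PCR products, with DMSO defining baseline activity.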

Assay [17] can be described thus: ATG_SREBP_CIS: Attagene CIS-FACTORIAL HepG2 Assay for human Sterol Regulatory Element Binding (SREBP) (AID 2282962). Conditions: HepG2 Attagene cis-factorial SREBP reporter, mRNA; actives raise or lower the signal. In a few lines:
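Transfected HepG2 (cis-regulated reporter library, endogenous TFs) → compound 24 h → total RNA → oligo(dT) RT → reporter-specific PCR → FAM primer extension, HpaI cut → CE fluorescence. Fit bidirectional vs DMSO.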

The nature of assay [18]: ATG_TCF_b_cat_CIS: Attagene CIS-FACTORIAL HepG2 Assay for human T-Cell-Factor with beta-catenin (TCF/b-cat) (AID 2282965). Conditions: HepG2 TCF/beta-catenin cis-reporter transcription, actives raise or lower the signal. The essentials: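 Measured: reporter mRNA in HepG2 transiently transfected with cis-promoter reporter units, 24 h after chemical addition. Fitting was bidirectional, DMSO as negative control.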

The nature of assay [19]: ATG_TAL_CIS: Attagene CIS-FACTORIAL HepG2 Assay for human TAL Basal Promoter (AID 2282966).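 Also: background control endpoint measuring basal TAL promoter reporter mRNA not a specific factor.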 Conditions: HepG2 Attagene cis-factorial TAL promoter reporter; actives raise or lower the signal. The essentials:
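In this cell-based multiplex, HepG2 liver cells bearing cis-promoter reporter constructs are dosed for 24 hours. Total RNA is reverse-transcribed and amplified, labelled fragments are sized by capillary electrophoresis, and signal changes are fitted bidirectionally versus DMSO.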

Assay [20] is described as follows: ATG_TGFb_CIS: Attagene CIS-FACTORIAL HepG2 Assay for human Transforming Growth Factor (TGF) (AID 2282967). Conditions: HepG2 Attagene CIS TGFb reporter, mRNA transcription; actives raise or lower the signal. In a few lines: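 After a 24-hour incubation with compound, transfected HepG2 cells were lysed for RNA; reporter cDNA was amplified, fluorescently end-labeled and separated by CE. DMSO served as baseline for bidirectional fits.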

Molecules are shown by their SMILES. Activity calls are given as the source filed them. The calls were made as follows: active = hit-call score of the fitted dose curve at least 0.9, where 1 is the maximum; inactive = score below 0.9.

Sequence of Hepatocyte nuclear factor 3-beta (Homo sapiens) (Q9Y261 whole entry, looked up, the tested form may be a part): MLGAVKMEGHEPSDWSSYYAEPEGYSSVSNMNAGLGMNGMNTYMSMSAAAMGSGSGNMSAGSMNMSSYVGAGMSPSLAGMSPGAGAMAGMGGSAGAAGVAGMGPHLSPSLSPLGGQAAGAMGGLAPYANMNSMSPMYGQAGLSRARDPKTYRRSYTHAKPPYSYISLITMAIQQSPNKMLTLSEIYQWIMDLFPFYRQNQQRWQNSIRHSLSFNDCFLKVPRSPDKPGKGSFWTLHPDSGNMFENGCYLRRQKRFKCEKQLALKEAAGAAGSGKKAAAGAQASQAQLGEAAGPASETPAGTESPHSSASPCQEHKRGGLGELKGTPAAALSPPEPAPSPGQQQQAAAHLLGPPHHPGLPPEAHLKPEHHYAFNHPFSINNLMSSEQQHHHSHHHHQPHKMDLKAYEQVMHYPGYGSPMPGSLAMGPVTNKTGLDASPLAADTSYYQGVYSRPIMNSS
Sequence of Paired box protein Pax-6 (Homo sapiens) (P26367 whole entry, looked up): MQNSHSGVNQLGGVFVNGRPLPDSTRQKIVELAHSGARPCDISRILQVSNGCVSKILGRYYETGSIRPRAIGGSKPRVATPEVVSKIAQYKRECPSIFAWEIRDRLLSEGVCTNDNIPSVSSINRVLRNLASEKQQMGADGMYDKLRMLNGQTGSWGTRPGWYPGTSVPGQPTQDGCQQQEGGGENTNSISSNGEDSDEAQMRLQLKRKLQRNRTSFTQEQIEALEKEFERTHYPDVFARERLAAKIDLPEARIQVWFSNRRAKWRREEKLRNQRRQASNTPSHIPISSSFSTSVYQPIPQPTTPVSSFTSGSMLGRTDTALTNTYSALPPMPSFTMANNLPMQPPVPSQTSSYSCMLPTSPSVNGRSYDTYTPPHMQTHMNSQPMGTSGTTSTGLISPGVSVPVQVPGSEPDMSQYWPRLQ
Sequence of Transcription factor E2F1 (Homo sapiens) (Q01094 whole entry, looked up): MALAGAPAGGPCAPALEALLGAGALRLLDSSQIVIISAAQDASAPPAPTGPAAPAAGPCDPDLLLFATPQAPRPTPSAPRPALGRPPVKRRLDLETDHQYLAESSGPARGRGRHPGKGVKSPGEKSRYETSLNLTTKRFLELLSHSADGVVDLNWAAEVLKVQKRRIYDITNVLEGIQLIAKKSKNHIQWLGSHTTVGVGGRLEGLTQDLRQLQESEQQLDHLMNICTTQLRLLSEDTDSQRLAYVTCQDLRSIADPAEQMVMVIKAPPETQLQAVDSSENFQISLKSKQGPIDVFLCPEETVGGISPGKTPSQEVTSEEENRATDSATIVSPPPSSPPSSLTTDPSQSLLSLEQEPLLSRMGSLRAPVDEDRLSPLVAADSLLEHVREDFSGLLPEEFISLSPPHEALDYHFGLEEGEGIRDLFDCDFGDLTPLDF

Consider `CCOP(=O)(OCC)Oc1ccc([N+](=O)[O-])cc1`, for which the result in [1], in assay [2], in assay [3], in assay [4], in assay [5] and in assay [6] was inactive. The molecule was classed as inactive in [7], in assay [8], in assay [9], in assay [10], in assay [11] and in [12]. For the same molecule, the molecule was classed as inactive in assay [13], in assay [14], in assay [16], in assay [17], in [18] and in [19]. Further, the call in [20] was inactive. For the same molecule, the AC50 (as a rule, the concentration at which the activity in the assay is half-maximal) in assay [15] is 26.8 µM (active).
In the case of `CCOP(O)OCC`, the molecule was classed as inactive in assay [1], in [2], in assay [3], in [4], in assay [5] and in assay [6]. Further, the molecule was classed as inactive in assay [7], in assay [8], in [9], in assay [10], in assay [11] and in assay [12]. Also, the result in assay [13], in [14], in [16], in [17], in [18] and in assay [19] was inactive. The call in assay [20] was inactive. Also, in [15], the AC50 was 30.1 µM (active).
For `Cc1ccccc1CCl`, the molecule was called inactive in [1], in [2], in assay [3], in assay [4], in assay [5] and in assay [6]. Further, the call in assay [7], in assay [8], in assay [9], in assay [10], in assay [11] and in assay [12] was inactive. The molecule was called inactive in assay [13], in assay [14], in [15], in assay [16], in [17] and in assay [18]. For the same molecule, the molecule was called inactive in assay [19] and in assay [20].
With `CC1(C)CC(=O)CC(C)(C)N1[O]`, the molecule was called inactive in assay [1], in [2], in assay [3], in assay [4], in assay [5] and in assay [6]. The call in assay [7], in [8], in [9], in assay [10], in assay [11] and in [12] was inactive. For the same molecule, the call in [13], in assay [14], in assay [16], in assay [17], in [18] and in assay [19] was inactive. In addition, in assay [20], the call was inactive. Also, the AC50 in assay [15] is 33.2 µM (active).
In the case of `CCC[N+](=O)[O-]`, the call in assay [1], in [2], in [3], in [4], in [5] and in assay [6] was inactive. Also, the result in [7], in [8], in [9], in assay [10], in [11] and in assay [12] was inactive. Besides, the call in [13], in assay [14], in [15], in assay [16], in assay [17] and in [18] was inactive. In addition, the molecule was classed as inactive in [19] and in assay [20].
In the case of `O=C(CCN1CC1)OCC(CO)(COC(=O)CCN1CC1)COC(=O)CCN1CC1`, the molecule was called inactive in assay [1], in [2], in assay [3], in assay [4], in [5] and in assay [6]. The molecule was called inactive in [7], in [8], in [9], in assay [10], in [11] and in [12]. Also, the call in assay [13], in assay [14], in assay [15], in [16], in assay [17] and in assay [18] was inactive. For the same molecule, the result in assay [19] and in assay [20] was inactive.
Consider `CNC(=O)Oc1cc(C)c(SC)c(C)c1`, for which the AC50 in assay [1] is 17.4 µM (active); in assay [6], 100 µM (active); in assay [11] it was 100 µM (active); in assay [13], 74.2 µM (active); in [15], 26.7 µM (active); in assay [16], 27.1 µM (active). Moreover, the molecule was called inactive in [2], in assay [3], in assay [4], in assay [5], in assay [7] and in [8]. Moreover, the molecule was classed as inactive in assay [9], in [10], in assay [12], in assay [14], in assay [17] and in assay [18]. Also, the molecule was called inactive in assay [19] and in assay [20].
